Source: PubChem BioAssay
Most compounds without a hit are left out; they make up all but 4.5% or so of the library.
Beta apoptosis: beta cell apoptosis inhibition; INS-1E cytokine-induced death, ATP luminescence, 48 h; percent of positive-control rescue, neutral wells zero; protection from apoptosis, % (test concentration not listed); actives 0.8% (n = 300,000); AID 435005;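 active = Every replicate reaches about 75%, or at least half do and their mean reaches it too, limit read from the data; inconclusive = At least half of replicates reach the limit but their mean does not; inactive = Under half of replicates reach the limit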;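 note: 0% = cytokine-treated negative control wells and 100% = positive control rescue; higher means more ATP so stronger rescue from cytokine killing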
697 NFkB inh: lowers PMA/ionomycin-induced NF-kB signal in 697 B cells. 697 B-cell NF-kB luciferase reporter, 16 h. actives 0.33% (n = 330,000). inhibition, % at 4 µM; in the data active = inhibition above about 35%
Mdm2-MdmX inh: disrupts the human Mdm2-MdmX interaction; SaOS-2 split-luciferase Mdm2/MdmX complementation, luminescence; inhibition, % at 8 µM; actives 3% (n = 330,000);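 active = inhibition of at least 50% at 8 µM in the primary screen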
Jurkat NFkB inh: lowers PMA/ionomycin-induced NF-kB signal in Jurkat cells; PMA/ionomycin-induced NF-kB luciferase reporter, luminescence; inhibition, % at 4 µM; actives 0.53% (n = 330,000); AID 435003; in the data active = inhibition above about 50%
CSC inhib: cancer stem cell inhibition. cancer stem cell-like cells viability, luminescence. inhibition, % at 7.5 µM. actives 1.1% (n = 300,000); in the data active = inhibition above about 75%; inconclusive = no clear call, values can overlap the other calls; tested in HMLE shEcad cells
Gli-Sufu block: Gli-Sufu pathway antagonism; inhibition, % at 5 µM; actives 0.74% (n = 340,000); Sufu-KO-LIGHT fibroblasts, Gli luciferase reporter luminescence;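 active = inhibition above about 55%, limit read from the data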;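 note: 0% = DMSO-treated cells and 100% = wells with medium but no cells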
Jurkat NFkB conf: lowers PMA/ionomycin-induced NF-kB signal in Jurkat cells; shares compounds with Jurkat NFkB inh; Jurkat NF-kB luciferase, 16 h; inhibition, % at 4 µM; actives 27% (n = 2,700); AID 435020;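 active = inhibition reaching about 45% at 4 µM in either replicate, limit read from the data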;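 note: plate controls were PMA/ionomycin stimulated DMSO wells for no effect and unstimulated DMSO wells for full effect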
697 NFkB conf: lowers PMA/ionomycin-induced NF-kB signal in 697 B cells. 697 B-cell NF-kB luciferase, 16 h. AID 449746. shares compounds with 697 NFkB inh. actives 35% (n = 2,000). inhibition, % at 4 µM; in the data active = inhibition mostly above about 28%, no sharp cut-off; inactive = mostly below about 22%
Mdm2 MdmX conf: confirmation of human Mdm2/MdmX interaction inhibitors; actives 55% (n = 10,000); inhibition, % at 8 µM; AID 489028; Mdm2-MdmX binding, luminescent assay; shares compounds with Mdm2-MdmX inh; in the data active = inhibition above about 40%
FLuc counter: full-length luciferase inhibition in Mdm2/MdmX counter-screen; shares compounds with Mdm2-MdmX inh; SaOS-2 full-length luciferase counterscreen, luminescence; inhibition, % at 8 µM; actives 77% (n = 6,200);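 active = mean inhibition at 8 µM reaching about 37%, which flags the compound as non-specific, limit read from the data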;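 note: p53-null SaOS-2 cells with luciferase driven by a doxycycline-inducible promoter; compound on cells about two nights before reading with doxycycline added after day one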
Active calls of the source: *; ? = inconclusive; . = no result shown; + = active, no number.

SMILES | Beta apoptosis | 697 NFkB inh | Mdm2-MdmX inh | Jurkat NFkB inh | CSC inhib | Gli-Sufu block | Jurkat NFkB conf | Mdm2 MdmX conf | FLuc counter | others
O=C1N(c2ccccc2)C[C@@H]2C[C@@H](c3cc4ccccc4o3)N3CCC[C@@]123 | . | -40 | 98* | 72* | . | 76* | -8 | 98* | 35
Cc1cc(C)c(S(=O)(=O)Nc2ccc3c4c(cccc24)CC3)c(C)c1 | 14 | -68 | 75* | 58* | 93* | 50 | 45 | 63* | 107*
COc1ccc(-n2nnnc2S(=O)(=O)CC(=O)N2CCCCC2)cc1 | 4 | 39* | 97* | 15 | 39 | 6 | . | 96* | 14 | 697 NFkB conf=60*
C=C1/C=C(\C)[C@](C)(O)C[C@H](O)CC(=O)[C@H](O)[C@@H](O)[C@H](C)C[C@H](C)OC(=O)/C(C)=C/CC/C=C/[C@@H]2O[C@H]2C[C@H](C)C1 | 92* | 37* | 97* | 57* | . | . | 12 | -28 | . | 697 NFkB conf=17
CCN1CCN(Cc2c3ccccc3cc3ccccc23)CC1 | 3 | -7 | 10 | -15 | -14 | 12 | . | . | .
COc1ccc(COc2cc(-c3cccc(OC)c3)nc3ccc(NC(=O)c4ccccc4)cc23)cc1 | 7 | 40* | 21 | 4 | 45 | -3 | . | . | . | 697 NFkB conf=20
CCCCN(CC)CCNC(=O)c1cc2c(=O)n(C)c3ccccc3c2s1 | 12 | -18 | 37 | -80 | 18 | 18 | . | . | .
CCc1ccc(Nc2ncc3c(n2)CC(C)CC3=O)cc1 (centres undefined) | -3 | -164 | -116 | -172 | -3 | -112 | -91 | . | .
O=C(NC(Nc1nc2ccc([N+](=O)[O-])cc2s1)(C(F)(F)F)C(F)(F)F)c1ccccc1Cl | 109* | -37 | 100* | 78* | 98* | 93* | 70* | 100* | 15
O=C(N/N=C/c1ccsc1)c1c[nH]c2ccccc12 | 2 | -92 | 23 | -49 | -18 | -69 | . | . | .
COc1ccc(N(C(=O)c2ccccc2C)S(=O)(=O)c2cccs2)cc1 | 13 | -1 | 59* | 66* | ? | 46 | 48 | 53* | 105*
CN(C)c1ccc(C2C=C(c3ccc(Cl)cc3OC(F)F)Nc3ncnn32)cc1 (centres undefined) | 11 | 2 | 66* | 61* | 58 | -7 | 15 | 54* | 49*
O=C1COC(c2ccccc2)=CN1Cc1ccccc1 | -4 | 26 | 11 | 7 | 5 | -7 | . | . | .
CC1C/C(=C/c2ccncc2)C(=O)/C(=C/c2ccncc2)C1 (centres undefined) | 112* | -128 | 99* | 96* | 77* | -3 | 39 | 99* | 51*
Cc1ccc(-n2nnc(-c3cccnc3Cl)n2)cc1 | -5 | -228 | -153 | -173 | -1 | -124 | -86 | . | .
CC[n+]1c(C=C2C=C(C)OC(C)=C2)sc2ccccc21 | . | 53* | 75* | 87* | . | 85* | 75* | 70* | 56* | 697 NFkB conf=69*
O=C(c1nnsc1S(=O)c1ccc(Cl)cc1)N1CCOCC1 (centres undefined) | . | -36 | 99* | 70* | . | 21 | 24 | 94* | 53*
CC(NC(=O)c1cc2cc(Br)ccc2oc1=N)c1ccccc1 (centres undefined) | -4 | 9 | 32 | 5 | -1 | -1 | . | . | .
CCN(CC)c1ccc(NC(=O)c2ccc(Br)o2)cc1 | 12 | -91 | -180 | -153 | 0 | -94 | -63 | . | .
Cc1c(C(=O)N2CCOCC2)[nH]c2c1C(=O)CC(c1ccccc1Cl)C2 (centres undefined) | 9 | -57 | 73* | 52* | 47 | 41 | 48* | 56* | 59*
CC1CCN(c2c(NCc3ccc(C(=O)N4CCc5ccccc54)cc3)c(=O)c2=O)CC1 | 16 | -7 | 65* | 58* | 55 | 17 | 45 | 53* | 39*
Cc1cc(-c2nnc(SCC(=O)Nc3ccc(Br)cc3F)n2N)n[nH]1 | -3 | 9 | 7 | 4 | -4 | -8 | . | . | .
Cn1c(=NC(=O)c2cccc([N+](=O)[O-])c2)sc2ccccc21 | 7 | -183 | 47 | -260 | -3 | -94 | -160 | . | .
O=C(Oc1ccnc2cc(Cl)ccc12)N1CCCCCC1 | 1 | 38* | 67* | 15 | -5 | -23 | . | 39 | 30 | 697 NFkB conf=14
Cc1cc(NC(=O)c2cc(-c3ccncc3)nc3c(C)cccc23)no1 | 13 | -26 | 61* | 52* | 61 | 0 | 23 | 49* | 53*
SMILES | Beta apoptosis | 697 NFkB inh | Mdm2-MdmX inh | Jurkat NFkB inh | CSC inhib | Gli-Sufu block | Jurkat NFkB conf | Mdm2 MdmX conf | FLuc counter | others
Cc1ccc(C(=O)Sc2cccccc2=O)cc1 | 34 | -86 | 100* | 90* | 28 | 75* | 14 | 82* | 23
Cc1ccccc1S(=O)(=O)Cc1ccc(C(=O)N2CCN(c3cccc(C)c3C)CC2)o1 | 18 | -82 | 57* | 51* | 66 | 2 | 29 | 68* | 50*
CCOC(=O)c1cnc(-c2ccccc2O)nc1Cl | -2 | -10 | 9 | -9 | -3 | -16 | . | . | .
c1ccc(-c2cccc(-c3ccccn3)n2)nc1 | 82* | -5 | 66* | 92* | 107* | 85* | 83* | 79* | 18
Cc1ccc(/C(N)=N/OC(=O)c2ccc(C)cc2Cl)cc1 | -18 | -310 | 74* | -193 | 1 | -30 | -10 | 77* | + | 697 NFkB conf=-288
Cc1cc(C)c(NC(=O)Cn2nnc(C(=O)NCc3cccs3)c2N)c(C)c1 | -4 | 8 | 46 | -9 | -13 | 6 | . | . | .
CSc1ccc(/C=N/NC(=O)c2sccc2C)cc1 | 22 | -187 | -198 | -159 | 34 | -53 | -93 | . | .
Cc1cccc(N2CCN(S(=O)(=O)c3cc(-c4cc(C)no4)ccc3C)CC2C)c1 (centres undefined) | 30 | -26 | 50* | 64* | 53 | 15 | 32 | 54* | 38*
O=C(Nc1ccc2nc3n(c(=O)c2c1)CCCCC3)c1c(F)ccc([N+](=O)[O-])c1F | 105* | -326 | 96* | 73* | 116* | -2 | 35 | 100* | 52* | 697 NFkB conf=-227
Cc1ccc(S(=O)(=O)Nc2ccc3c4c(cccc24)CC3)c(C)c1 | 10 | -25 | 71* | 50* | 52 | 0 | 28 | 60* | 53*
O=C(Nc1nc2ccccc2[nH]1)c1cccc(Cl)c1 | . | -235 | -171 | -160 | 15 | -82 | -123 | . | .
